PubChem BioAssay AID585 (National Center for Advancing Translational Sciences (NCATS), 2007)
Out of some 71,000 compounds screened, about 1,300 (1.8%) were called active. The sample holds actives, similar compounds and a random draw of the others, so the mix is not that of the screen. A number with no mark means an inactive call. Calls follow the shape of the full dose curve.

Target: Beta-lactamase (Escherichia coli (strain K12)) (UniProt P00811)
Assay: Promiscuous and Specific Inhibitors of AmpC Beta-Lactamase (assay without detergent); as to activity change, negative = inhibition: % of control where 0% means no effect
Conditions: AmpC nitrocefin hydrolysis, absorbance 480 nm, no detergent; series mostly up to 28.7 µM; activity change, negative = inhibition: at the top concentration
Description: NIH Molecular Libraries Screening Centers Network [MLSCN]
NIH Chemical Genomics Center [NCGC]
PI Name: Shoichet, Brian K.
This aggregation profiling approach exploits the sensitivity of aggregate formation to detergent. Inhibition of b-lactamase is measured in the presence and absence of 0.01% Triton X-100. See Pubchem assay "Promiscuous and Specific Inhibitors of AmpC Beta-Lactamase (assay with detergent)" for related screen. Compounds that inhibit only in the absence of detergent are considered likely promiscuous aggregators.
A screen of 1,030 compounds was performed in Brian Shoichet's lab in 96-well format. AmpC activity was measured by following the absorbance at 480 nm. Nitrocefin is a chromogenic substrate: while nitrocefin is yellow (lmax 390 nm), the product of its hydrolysis is red (lmax 486 nm, 17,000 M-1). AmpC beta lactamase was provided by Brian Shoichet and Brian Feng, UCSF.
NCGC Assay Protocol Summary:
20 mM phosphate buffer, pH 7.0
Triton X-100: No Detergent screen: 0.0001%, Detergent screen: 0.01%.
Buffer in columns 3 and 4 as negative control (no enzyme).
5.3 nM AmpC in columns 1, 2, 5-48. Titration of UCSF compound 9 control (from 10 mM, then 1:2) pin-transferred to column 2. Column 1 is neutral (100% activity).
Six uL of reagents were dispensed to 1536-well Greiner black clear bottom plates. Compounds and controls (23 nL) were transferred via Kalypsys PinTool. The plates were incubated for 15 min at room temperature, and then 2 uL of 800 uM solution of nitrocefin was added to start the reaction. The plates were immediately transferred to and read every 20 seconds for 4 min on ViewLux (Perkin-Elmer) High-throughput CCD imager using 480 nm absorbance protocol. During dispense, reagent bottles were kept submerged into 4 deg C water bath.
Keywords: NIH Roadmap, MLSCN, MLI, MLSMR, qHTS, NCGC, AmpC Beta-Lactamase, Aggregation.
Potency is read from the fitted curve at half-maximal effect.

Sequence of Beta-lactamase (Escherichia coli (strain K12)) (P00811 whole entry, looked up): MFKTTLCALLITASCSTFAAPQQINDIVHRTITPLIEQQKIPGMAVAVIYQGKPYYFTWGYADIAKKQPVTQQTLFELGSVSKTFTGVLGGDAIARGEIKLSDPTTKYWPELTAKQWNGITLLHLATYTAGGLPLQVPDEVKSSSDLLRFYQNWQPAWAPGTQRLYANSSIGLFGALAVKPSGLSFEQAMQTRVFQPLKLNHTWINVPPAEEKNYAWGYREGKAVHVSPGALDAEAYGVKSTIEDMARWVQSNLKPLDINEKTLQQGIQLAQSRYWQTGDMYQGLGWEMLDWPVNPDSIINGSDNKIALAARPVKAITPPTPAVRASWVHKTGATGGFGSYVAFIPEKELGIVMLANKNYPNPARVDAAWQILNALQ

Compared with COc1cc2ccccc2cc1C(=O)Nc1ccc(S(=O)(=O)Nc2cc(C)on2)cc1, O=S(=O)(Nc1ccccn1)c1ccc(Oc2ccccc2)cc1 is higher in “activity change, negative = inhibition” value: -17% for the first, -15.4% for the second.

Going from CCCc1cc(=O)[nH]c(SCc2ccc(C#N)cc2)n1 to Cc1ccc(SCc2cc(=O)[nH]c(N3CCCCC3)n2)cc1, the “activity change, negative = inhibition” value rises from -16.6% to 10.2%.

Compared with Cc1ccc(C2CC(c3cccc(Br)c3)n3nc(N)nc3N2)cc1 (configuration not stated), CCOc1ccccc1C1CC(c2ccc(Cl)cc2)Nc2nc(N)nn21 (configuration not stated) is higher in “activity change, negative = inhibition” value: 55.1% for the first, 95% for the second.

Compared with Nc1nc2n(n1)C(c1ccco1)CC(c1ccc(Cl)c(Cl)c1)N2 (configuration not stated), COc1ccc(C2CC(c3ccc(Cl)cc3Cl)Nc3nc(N)nn32)cc1OC (configuration not stated) is higher in “activity change, negative = inhibition” value: 67.6% for the first, 133% for the second.

First: O=C(O)CCCC(=O)Nc1ccccc1-n1ccnc1
Second: CC(=O)OC(C(=O)NCCc1ccccc1)c1cccnc1 (configuration not stated)
The “activity change, negative = inhibition” value of the first is lower: -22.6% for the first, -1.8% for the second.

First: CCOC(=O)c1c(NC(=O)CCC(=O)NCc2ccco2)sc2c1CCCC2
Second: CCOC(=O)c1ccc(NC(=O)CS(=O)(=O)c2cn(CC)c3ccccc23)cc1
The “activity change, negative = inhibition” value of the first is higher: 102% for the first, -12.7% for the second.

First: CC(C)[C@H](CO)Nc1nc(Nc2cc(N)cc(Cl)c2)c2ncn(C(C)C)c2n1
Second: Cc1ccnc(SCCn2c(N(C)Cc3ccccc3)nc3c2c(=O)n(C)c(=O)n3C)n1
The “activity change, negative = inhibition” value of the first is higher: 76.9% for the first, -2.9% for the second.

First: COc1ccccc1N1CCN(c2nc3ccccc3n3nnnc23)CC1
Second: CCn1c(=O)cc(OCC(=O)NCCCN2CCN(c3cccc(Cl)c3)CC2)c2ccccc21
The “activity change, negative = inhibition” value of the first is lower: 33.4% for the first, 159% for the second.

First: NC(=O)c1ccc(OC[C@H](O)CN2CC=C(c3ccc(F)cc3)CC2)cc1
Second: O=C(Oc1ccc(-c2nc(-c3ccccn3)no2)cc1)c1ccccc1
The “activity change, negative = inhibition” value of the first is higher: 3.7% for the first, 0.2% for the second.

Going from CN(C)c1nc(N)nc(CSc2nnnn2-c2cccc3ccccc23)n1 to CNC(=O)CSc1nnnn1-c1ccc(C)cc1C, the “activity change, negative = inhibition” value falls from 67.3% to -5.2%.

First: N#CC1=C(N)Oc2n[nH]c(CSc3ccccc3)c2C12C(=O)Nc1ccccc12 (configuration not stated)
Second: Cn1c(=O)[nH]c(=O)c2c1nc(CN(Cc1ccccc1)Cc1ccccc1)n2CCN1CCOCC1
The “activity change, negative = inhibition” value of the first is lower: -8.6% for the first, 127% for the second.

Compared with CCOc1ccc(N(CC(=O)OC)S(=O)(=O)c2c(C)noc2C)cc1, CCOc1ccc(NC(=O)CCC(=O)n2nc(C)cc2C)cc1 is lower in “activity change, negative = inhibition” value: 53.8% for the first, -5.6% for the second.

Compared with O=c1cc(-c2ccc(O)c(O)c2)oc2cccc(O)c12, Cn1c(C(=O)NCCc2ccsc2)cc2c(=O)n(C)c3ccccc3c21 is higher in “activity change, negative = inhibition” value: -12.2% for the first, 56.6% for the second.

Going from Cc1ccc(C(=O)NCC(=O)O)cc1S(=O)(=O)N1CCCCC1 to O=C(Nc1nc2ccc(S(=O)(=O)N3CCCC3)cc2s1)C1CCCO1 (configuration not stated), the “activity change, negative = inhibition” value rises from -2% to 8.8%.

First: O=C(c1csnn1)N1CCC[C@@]2(CCN(c3cccc(-c4ccccc4)c3)C2)C1
Second: O=C(CCn1c(=O)[nH]c2ccccc2c1=O)NCCCN1CCN(c2cccc(Cl)c2)CC1
The “activity change, negative = inhibition” value of the first is lower: 73.1% for the first, 96.8% for the second.

First: Cc1cc2cc(CN(Cc3cccs3)Cc3nnnn3CC3CCCO3)c(=O)[nH]c2cc1C (configuration not stated)
Second: Cn1c(C(=O)NCCN2CCc3ccccc3C2)cc2c(=O)[nH]c3ccccc3c21
The “activity change, negative = inhibition” value of the first is higher: 117% for the first, 91.4% for the second.

Going from CC(C)(C)c1cc(C(=O)NCc2cccnc2)ccn1 to CCCNS(=O)(=O)c1ccc(CCC(=O)NCc2cccnc2)cc1, the “activity change, negative = inhibition” value rises from 2.5% to 11.5%.

Going from CCN1CCCC1CNC(=O)Cn1cnc2ccc(S(=O)(=O)N3CCC(C)CC3)cc2c1=O (configuration not stated) to Cc1ccccc1S(=O)(=O)Cc1ccc(C(=O)NCCN2CCCCC2C)o1 (configuration not stated), the “activity change, negative = inhibition” value falls from 28.6% to 0.5%.

First: Cn1c(C(=O)N2CCC(C(N)=O)CC2)cc2c(=O)n(C)c3ccccc3c21
Second: CCOc1ccccc1NC(=O)C1CCN(S(=O)(=O)c2c(C)nn(C)c2C)CC1
The “activity change, negative = inhibition” value of the first is lower: 23% for the first, 74.2% for the second.

Compared with CNC(=O)NCCN1CCCC1=O, O=C(CN1C(=O)COc2ccccc21)NCCN1CCc2ccccc2C1 is higher in “activity change, negative = inhibition” value: -9.1% for the first, 8.7% for the second.

Going from COc1ncnc2c1N=C1CC(C)(C)CC(N)=C1S2 to CCOC(=O)c1sc(=S)n(-c2cccc(OC)c2)c1N, the “activity change, negative = inhibition” value rises from -11.2% to 4.7%.

First: C=CCOC(=O)COCCC(C)C
Second: CCOC(=O)Cn1c(N)c(C(=O)OC)sc1=S
The “activity change, negative = inhibition” value of the first is lower: -14.9% for the first, -0.1% for the second.

First: Cc1ccc(OCc2nc(C#N)c(N3CCCC3)o2)cc1
Second: N#Cc1ccccc1-n1c(N)c(C(=O)N2CCCC2)sc1=S
The “activity change, negative = inhibition” value of the first is higher: 28.1% for the first, 22.4% for the second.

First: C=CCNc1nnc(SCC(=O)N2CCCCC2)c2ccccc12
Second: CCCN1CCN(CCCNC(=O)CN2C(=O)COc3ccccc32)CC1
The “activity change, negative = inhibition” value of the first is lower: -5.9% for the first, -4.1% for the second.

First: COC(=O)[C@H](C)NC(=O)Nc1ccc(OC(F)(F)F)cc1
Second: Cn1c(=O)oc2cc(S(=O)(=O)N3CCC(C(=O)Nc4ccc(OC(F)(F)F)cc4)CC3)ccc21
The “activity change, negative = inhibition” value of the first is lower: 7.1% for the first, 22.4% for the second.

Going from CC(=O)Nc1ccn(Cc2c(F)cccc2Cl)n1 to CCOc1ccc(CCNC(=O)C2CCN(c3ccc(N4CCOCC4)nn3)CC2)cc1OCC, the “activity change, negative = inhibition” value rises from -7% to 73.5%.

In the case of Cc1cc(NS(=O)(=O)c2ccccc2)no1, the Potency is reported as 3.98 µM [single pt active] (active).
With Cc1ccc(C2CC(c3cccc(C)c3)n3nc(N)nc3N2)cc1 (configuration not stated) the Potency was 3.98 µM [single pt active] (active).
For CCOc1ccccc1C1CC(c2ccccc2)Nc2nc(N)nn21 (configuration not stated), the Potency was 3.98 µM [single pt active] (active).
With Oc1ccc(O)c2c(O)cccc12 the Potency was 0.631 µM (active).
In the case of O=C(NCc1cccnc1)c1ccc(CS(=O)(=O)c2ccc(Br)cc2)o1, the Potency is reported as 3.16 µM (active).
With CC1CCCC(C)N1CCCNC(=O)c1cc2c(=O)n(C)c3ccccc3c2n1C (configuration not stated) the Potency was 3.16 µM [single pt active] (active).
Cn1c(C(=O)NCCCN2CCN(c3cccc(Cl)c3)CC2)cc2c(=O)n(C)c3ccccc3c21 was tested, and the Potency was 3.98 µM [single pt active] (active).
With CCN1CCCC1CNC(=O)c1cc2c(=O)n(C)c3ccccc3c2n1C (configuration not stated) the Potency was 3.98 µM [single pt active] (active).
With CCOC(=O)c1sc(=S)n2c1[nH]c(=O)c1ccc(C(=O)OC)cc12 the Potency was 12.6 µM (active).
In the case of O=C(CN1C(=O)COc2ccccc21)Nc1ccc(F)cc1, the Potency is reported as 3.98 µM [single pt active] (active).
With Oc1c(Cl)cc(Cl)c(Cl)c1Cc1c(O)c(Cl)cc(Cl)c1Cl the Potency was 5.01 µM (active).
For Cc1ccc2nc(NC(=O)C3CCN(S(=O)(=O)c4ccc5c(c4)oc(=O)n5C)CC3)sc2c1, the Potency was 3.98 µM [single pt active] (active).
For C[N+]1(C)C2CC(OC(=O)C(CO)c3ccccc3)CC1[C@@H]1O[C@H]21 (some centres not stated), the Potency was “inactive”.
CCOc1ccccc1NC(=O)C1CCC(CNc2c(N3CCOCC3)c(=O)c2=O)CC1 (configuration not stated) was tested, and the Potency was 3.98 µM [single pt active] (active).

For CC[N+](C)(CC)CCC[n+]1c(-c2ccccc2)c2cc(N)ccc2c2ccc(N)cc21, the “activity change, negative = inhibition” value was 18.9% [at 12.8 µM].
